For assay [1], the target named is human Peripheral-type Benzodiazepine Receptor (PBR), TSPO (gene 706) (UniProt P30536). In words: NVS_MP_hPBR: NovaScreen (NVS) Membrane Protein Assay for human Peripheral-type Benzodiazepine Receptor (PBR) (AID 2283331).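 Further: hits reduce radioligand binding relative to DMSO baseline.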 In outline:
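Cell-free binding to human colonic membrane preparations measured by filter-based scintillation counting after 1 h. Compounds first run at 25 uM in duplicate, then concentration series for actives; signal loss against DMSO baseline.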

The target in assay [2] is human Androgen Receptor (AR), AR (gene 367) (UniProt P10275). In words: NVS_NR_hAR: NovaScreen (NVS) Nuclear Receptor Binding Assay for human Androgen Receptor (AR) (AID 2283332). The gist of the method:
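Radioligand competitive binding, scintillation read-out, in cell-free extract from LnCAP, measured 20 h after dosing. Screened first in duplicate at 25 uM, then concentration series for actives; activity fitted against DMSO.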

The target of assay [3] is chimpanzee Androgen Receptor (AR), AR (gene 747460) (UniProt O97775). In words: NVS_NR_cAR: NovaScreen (NVS) Nuclear Receptor Binding Assay for chimpanzee Androgen Receptor (AR) (AID 2283346).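 Further: radioligand displacement from AR measured by scintillation counting in a cell-free assay.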 In outline: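 Cell-free competition binding with insect-cell (Sf9/Sf21) extracted chimpanzee AR; scintillation signal from lysate at 72 h. Screened in duplicate at 25 uM, then concentration-response for actives; fitting relative to DMSO.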

For assay [4], the target named is rat Glutamate, AMPA Site (AMPA), Gria1 (gene 50592) (UniProt P19490). In words: NVS_LGIC_rAMPA: NovaScreen (NVS) Ligand-Gated Ion Channel Assay for rat Glutamate, AMPA Site (AMPA) (AID 2283324). The gist of the method: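 Screening at 25 uM in duplicate preceded concentration series reaching 50 uM for qualifying compounds. Radioligand displacement on rat forebrain membranes, 1 h, filter-based scintillation readout; reduced binding relative to DMSO.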

For assay [5], the target named is rat Thyrotropin Releasing Hormone Receptor (TRH), Trhr (gene 25570) (UniProt Q01717). In words: NVS_GPCR_rTRH: NovaScreen (NVS) G Protein-Coupled Receptor Assay for rat Thyrotropin Releasing Hormone Receptor (TRH) (AID 2283329).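 Further: hit means lower bound tracer signal versus DMSO baseline.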 In outline:
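Competitive radioligand binding on rat forebrain membrane preparations, with filtration and scintillation readout after 4 h. Primary testing in duplicate at 25 uM; actives confirmed in concentration-response. DMSO defined baseline.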

Assay [6] addresses rat Glutamate, NMDA Agonist Site (GluNMDA), Grin1 (gene 24408) (UniProt P35439). In words: NVS_LGIC_rGluNMDA_Agonist: NovaScreen (NVS) Ligand-Gated Ion Channel Assay for rat Glutamate, NMDA Agonist Site (GluNMDA) (AID 2283327). In outline: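 Radioligand displacement at the agonist site on rat forebrain membrane preparations, read by filter scintillation after 1 h. Chemicals were first run at 25 uM in duplicate; those passing threshold were titrated to a 50 uM maximum.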

Assay [7] has as its target Glutamate receptor ionotropic, kainate 1 (Rattus norvegicus) (UniProt P22756). In words: NVS_IC_rKAR: NovaScreen (NVS) Ion Channel Assay for rat Kainic Acid Receptors (KAR) (AID 2283334; active means hit-call score of the fitted dose curve at least 0.9, where 1 is the maximum; inactive means score below 0.9). In outline: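 Rat forebrain membrane preparation incubated 1 h with radioligand and test chemical; bound signal read by filtration and scintillation. Single-concentration screen at 25 uM, then concentration series to 50 uM maximum.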

The target in assay [8] is rat Glutamate, MK-801 Agonist Site (GluNMDA_MK801), Grin1 (gene 24408) (UniProt P35439). In words: NVS_LGIC_rGluNMDA_MK801_Agonist: NovaScreen (NVS) Ligand-Gated Ion Channel Assay for rat Glutamate, MK-801 Agonist Site (GluNMDA_MK801) (AID 2283340). In outline: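 Rat forebrain membrane preparation; MK-801-site radioligand binding read by filtration and scintillation after 1.5 h. Single-point 25 uM duplicate screen, followed by singleton concentration series to 50 uM max; DMSO baseline.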

In assay [9] the test system is guinea pig Histamine Receptor (H2), gene 100729734. In words: NVS_GPCR_gH2: NovaScreen (NVS) G Protein-Coupled Receptor Assay for guinea pig Histamine Receptor (H2) (AID 2283342). In outline: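 Guinea pig striatal membrane preparation with specific radioligand; bound counts measured by filtration and scintillation 1 h post-dosing, DMSO as baseline. Chemicals passing a 25 uM duplicate screen were titrated to a 50 uM maximum.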

Assay [10] addresses Estrogen receptor (Homo sapiens) (UniProt P03372). In words: NVS_NR_hER: NovaScreen (NVS) Nuclear Receptor Binding Assay for human Estrogen Receptor (ER) (AID 2283348). The gist of the method: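 Cell-free MCF7-derived ER preparation, specific radioligand displaced by test compound, read by scintillation counting 18 h post-dosing. Duplicate single-point 25 uM screen, then concentration-response confirmation; DMSO baseline.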

The target of assay [11] is human Serotonin, 5-Hydroxytryptamine Receptor 3 (5HT3), HTR3A (gene 3359) (UniProt P46098). In words: NVS_LGIC_h5HT3: NovaScreen (NVS) Ligand-Gated Ion Channel Assay for human Serotonin, 5-Hydroxytryptamine Receptor 3 (5HT3) (AID 2283325). In outline:
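Initially tested at 25 uM in duplicate, then up to 50 uM in concentration-response for actives, compounds competed with a radioligand for HEK293-derived human 5-HT3 receptor. Bound counts were measured by filtration and scintillation at 1 h; loss of signal versus DMSO.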

For assay [12], the target named is Voltage-gated inwardly rectifying potassium channel KCNH2 (Homo sapiens) (UniProt Q12809). In words: NVS_IC_hKhERGCh: NovaScreen (NVS) Ion Channel Assay for human Potassium Channel ERG (KhERGCh) (AID 2283333). The gist of the method:
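Membranes from CHO cells expressing human ERG; displacement of radioligand measured by filtration and scintillation after 0.75 h. Single-concentration duplicate screen at 25 uM, then concentration-response for actives; DMSO baseline.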

A short description of assay [13]: NVS_IC_rCaBTZCHL: NovaScreen (NVS) Ion Channel Assay for Calcium Channel, Type L, Benzothiazepine Site (CaBTZCHL) (AID 2283337). In outline:
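Test chemicals were added to rat cortical membranes and incubated 1.5 h with a tritiated or iodinated radioligand for the benzothiazepine site. Bound ligand was separated by filtration and counted. Actives from the 25 uM duplicate screen were retested in concentration series.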

Assay [14] has as its target bovine Gamma-Aminobutyric Acid Type A Receptor Agonist (GABAR Agonist), GABRA1 (gene 780973) (UniProt P08219). In words: NVS_LGIC_bGABAR_Agonist: NovaScreen (NVS) Ligand-Gated Ion Channel Assay for bovine Gamma-Aminobutyric Acid Type A Receptor Agonist (GABAR Agonist) (AID 2283338). The gist of the method:
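Radioligand binding to bovine cerebellar membranes in agonist format, read by filter-based scintillation counting after 1 h. Primary screen in duplicate at 25 uM, with actives followed in concentration series. Gain of signal versus DMSO.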

The test system of a further assay is NCBI gene 100848466. In words: NVS_NR_bPR: NovaScreen (NVS) Nuclear Receptor Binding Assay for bovine Progextron Receptor (PR) (AID 2283343).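 Further: actives lower bound radioligand signal below DMSO meaning displacement of the label.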 In outline: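 Competitive radioligand binding with membranes from bovine uterus, scintillation read-out at 18 h post-dose. Compounds first tested in duplicate at 25 uM, then actives in concentration series; loss-of-signal relative to DMSO.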

Inconclusive results are not listed. Calls of active or inactive are those of the source. How the source made its calls, unless noted: active means hit-call score of the fitted dose curve at least 0.9, where 1 is the maximum; inconclusive means response in the unintended direction; inactive means score below 0.9.

A word on the AC50: it is the concentration giving half of the maximal activity seen.

Sequence of human Peripheral-type Benzodiazepine Receptor (PBR), TSPO (gene 706) (P30536 whole entry, looked up): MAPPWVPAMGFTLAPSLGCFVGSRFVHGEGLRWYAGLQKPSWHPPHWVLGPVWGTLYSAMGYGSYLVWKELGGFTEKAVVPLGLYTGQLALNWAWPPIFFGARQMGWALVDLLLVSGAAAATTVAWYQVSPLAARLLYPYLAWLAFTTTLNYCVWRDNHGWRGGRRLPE
Sequence of bovine Gamma-Aminobutyric Acid Type A Receptor Agonist (GABAR Agonist), GABRA1 (gene 780973) (P08219 whole entry, looked up): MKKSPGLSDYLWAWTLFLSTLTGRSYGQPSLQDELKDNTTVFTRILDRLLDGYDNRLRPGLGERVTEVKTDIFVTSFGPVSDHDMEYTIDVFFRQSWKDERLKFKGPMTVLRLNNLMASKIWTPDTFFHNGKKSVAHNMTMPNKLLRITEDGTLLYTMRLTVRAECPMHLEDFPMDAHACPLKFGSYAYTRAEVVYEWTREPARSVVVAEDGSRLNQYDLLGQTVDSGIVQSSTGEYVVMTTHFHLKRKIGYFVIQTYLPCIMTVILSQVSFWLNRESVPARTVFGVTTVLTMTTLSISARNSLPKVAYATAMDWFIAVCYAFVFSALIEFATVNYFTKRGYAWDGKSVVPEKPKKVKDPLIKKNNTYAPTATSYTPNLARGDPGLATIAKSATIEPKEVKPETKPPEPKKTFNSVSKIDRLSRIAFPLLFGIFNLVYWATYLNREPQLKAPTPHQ
Sequence of rat Thyrotropin Releasing Hormone Receptor (TRH), Trhr (gene 25570) (Q01717 whole entry, looked up): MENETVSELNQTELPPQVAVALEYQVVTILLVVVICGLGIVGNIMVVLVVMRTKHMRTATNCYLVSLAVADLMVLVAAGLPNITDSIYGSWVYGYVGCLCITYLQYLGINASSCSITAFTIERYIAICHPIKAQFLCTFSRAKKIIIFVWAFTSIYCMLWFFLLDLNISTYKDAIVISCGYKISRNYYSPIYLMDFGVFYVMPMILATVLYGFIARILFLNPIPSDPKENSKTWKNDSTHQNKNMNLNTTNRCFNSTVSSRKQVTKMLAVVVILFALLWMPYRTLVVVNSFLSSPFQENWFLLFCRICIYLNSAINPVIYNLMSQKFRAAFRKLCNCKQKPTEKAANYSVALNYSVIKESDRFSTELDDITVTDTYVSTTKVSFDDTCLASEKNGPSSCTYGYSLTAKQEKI
Sequence of chimpanzee Androgen Receptor (AR), AR (gene 747460) (O97775 whole entry, looked up): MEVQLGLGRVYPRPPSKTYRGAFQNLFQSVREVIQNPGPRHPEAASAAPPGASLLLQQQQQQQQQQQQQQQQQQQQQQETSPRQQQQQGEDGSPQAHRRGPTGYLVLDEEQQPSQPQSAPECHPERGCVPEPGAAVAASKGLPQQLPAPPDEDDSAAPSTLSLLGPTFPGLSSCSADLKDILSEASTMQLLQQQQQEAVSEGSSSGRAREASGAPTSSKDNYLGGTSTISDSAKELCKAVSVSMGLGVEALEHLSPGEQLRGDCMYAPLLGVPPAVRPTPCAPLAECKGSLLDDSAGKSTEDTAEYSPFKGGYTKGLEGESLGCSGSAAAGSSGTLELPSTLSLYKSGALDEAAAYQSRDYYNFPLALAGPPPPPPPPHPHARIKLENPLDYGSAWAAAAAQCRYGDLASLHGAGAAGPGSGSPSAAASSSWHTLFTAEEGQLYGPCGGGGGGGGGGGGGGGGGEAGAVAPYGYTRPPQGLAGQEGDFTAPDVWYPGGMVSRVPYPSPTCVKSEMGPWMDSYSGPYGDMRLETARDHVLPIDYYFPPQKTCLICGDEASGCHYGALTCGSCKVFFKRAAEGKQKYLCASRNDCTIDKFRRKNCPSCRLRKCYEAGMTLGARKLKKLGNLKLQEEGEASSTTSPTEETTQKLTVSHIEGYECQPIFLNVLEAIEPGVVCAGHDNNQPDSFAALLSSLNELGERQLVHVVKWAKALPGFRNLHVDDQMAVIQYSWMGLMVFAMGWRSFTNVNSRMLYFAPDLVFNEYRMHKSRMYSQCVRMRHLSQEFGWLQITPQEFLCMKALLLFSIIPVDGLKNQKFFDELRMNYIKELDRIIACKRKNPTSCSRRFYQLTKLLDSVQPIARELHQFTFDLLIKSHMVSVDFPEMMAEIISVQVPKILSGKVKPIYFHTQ
Sequence of Voltage-gated inwardly rectifying potassium channel KCNH2 (Homo sapiens) (Q12809 whole entry, looked up): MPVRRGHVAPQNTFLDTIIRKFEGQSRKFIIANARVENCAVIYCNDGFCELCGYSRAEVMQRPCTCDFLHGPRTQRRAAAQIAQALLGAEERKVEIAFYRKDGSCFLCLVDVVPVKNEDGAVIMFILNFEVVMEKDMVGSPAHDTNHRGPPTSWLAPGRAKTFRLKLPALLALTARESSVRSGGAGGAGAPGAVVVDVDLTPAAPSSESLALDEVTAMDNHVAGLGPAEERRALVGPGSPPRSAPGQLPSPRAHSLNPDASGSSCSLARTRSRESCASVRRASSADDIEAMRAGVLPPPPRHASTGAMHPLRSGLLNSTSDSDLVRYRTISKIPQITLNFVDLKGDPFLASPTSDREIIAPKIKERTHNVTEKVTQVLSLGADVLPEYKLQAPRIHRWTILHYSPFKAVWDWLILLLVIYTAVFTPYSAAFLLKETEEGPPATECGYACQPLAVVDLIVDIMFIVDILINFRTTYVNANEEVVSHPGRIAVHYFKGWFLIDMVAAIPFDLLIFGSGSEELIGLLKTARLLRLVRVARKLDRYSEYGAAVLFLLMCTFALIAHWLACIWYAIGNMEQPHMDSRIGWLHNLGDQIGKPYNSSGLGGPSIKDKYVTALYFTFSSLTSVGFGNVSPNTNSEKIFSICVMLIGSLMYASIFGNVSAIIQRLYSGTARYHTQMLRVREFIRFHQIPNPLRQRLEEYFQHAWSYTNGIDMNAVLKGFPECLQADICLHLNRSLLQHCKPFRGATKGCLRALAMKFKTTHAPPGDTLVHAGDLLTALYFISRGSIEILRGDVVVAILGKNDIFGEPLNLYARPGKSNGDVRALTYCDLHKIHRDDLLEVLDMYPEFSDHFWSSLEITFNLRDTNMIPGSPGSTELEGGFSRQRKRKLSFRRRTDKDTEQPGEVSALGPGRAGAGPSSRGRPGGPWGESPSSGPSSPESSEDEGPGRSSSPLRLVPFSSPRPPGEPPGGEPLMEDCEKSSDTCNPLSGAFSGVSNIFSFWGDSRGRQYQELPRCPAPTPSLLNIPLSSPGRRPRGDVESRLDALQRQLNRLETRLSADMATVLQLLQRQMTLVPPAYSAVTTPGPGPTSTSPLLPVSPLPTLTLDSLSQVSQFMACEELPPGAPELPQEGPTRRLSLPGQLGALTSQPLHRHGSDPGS
Sequence of Glutamate receptor ionotropic, kainate 1 (Rattus norvegicus) (P22756 whole entry, looked up): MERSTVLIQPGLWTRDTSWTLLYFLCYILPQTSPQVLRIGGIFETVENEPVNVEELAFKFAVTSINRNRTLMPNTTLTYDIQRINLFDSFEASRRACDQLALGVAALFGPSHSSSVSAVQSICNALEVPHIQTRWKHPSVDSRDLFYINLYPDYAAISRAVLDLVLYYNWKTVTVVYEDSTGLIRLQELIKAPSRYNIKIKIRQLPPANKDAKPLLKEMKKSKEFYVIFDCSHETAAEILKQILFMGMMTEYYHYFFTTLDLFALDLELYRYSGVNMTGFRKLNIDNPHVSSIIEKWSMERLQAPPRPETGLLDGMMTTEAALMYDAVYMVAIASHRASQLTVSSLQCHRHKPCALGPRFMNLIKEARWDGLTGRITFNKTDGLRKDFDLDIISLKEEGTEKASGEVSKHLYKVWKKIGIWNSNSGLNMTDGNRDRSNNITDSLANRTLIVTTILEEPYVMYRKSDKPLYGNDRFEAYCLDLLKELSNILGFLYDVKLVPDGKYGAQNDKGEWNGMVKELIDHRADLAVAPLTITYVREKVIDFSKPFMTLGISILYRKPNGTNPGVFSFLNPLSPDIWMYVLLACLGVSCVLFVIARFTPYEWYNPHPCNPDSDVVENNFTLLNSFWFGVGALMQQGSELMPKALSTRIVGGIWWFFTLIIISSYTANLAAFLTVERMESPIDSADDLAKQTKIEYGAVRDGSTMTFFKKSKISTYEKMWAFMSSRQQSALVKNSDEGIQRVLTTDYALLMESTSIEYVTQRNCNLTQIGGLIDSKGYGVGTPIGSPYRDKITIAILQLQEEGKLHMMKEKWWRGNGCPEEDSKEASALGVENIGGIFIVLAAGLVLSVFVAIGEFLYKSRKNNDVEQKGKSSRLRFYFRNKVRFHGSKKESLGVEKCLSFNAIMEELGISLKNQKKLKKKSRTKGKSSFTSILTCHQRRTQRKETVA
Sequence of human Androgen Receptor (AR), AR (gene 367) (P10275 whole entry, looked up): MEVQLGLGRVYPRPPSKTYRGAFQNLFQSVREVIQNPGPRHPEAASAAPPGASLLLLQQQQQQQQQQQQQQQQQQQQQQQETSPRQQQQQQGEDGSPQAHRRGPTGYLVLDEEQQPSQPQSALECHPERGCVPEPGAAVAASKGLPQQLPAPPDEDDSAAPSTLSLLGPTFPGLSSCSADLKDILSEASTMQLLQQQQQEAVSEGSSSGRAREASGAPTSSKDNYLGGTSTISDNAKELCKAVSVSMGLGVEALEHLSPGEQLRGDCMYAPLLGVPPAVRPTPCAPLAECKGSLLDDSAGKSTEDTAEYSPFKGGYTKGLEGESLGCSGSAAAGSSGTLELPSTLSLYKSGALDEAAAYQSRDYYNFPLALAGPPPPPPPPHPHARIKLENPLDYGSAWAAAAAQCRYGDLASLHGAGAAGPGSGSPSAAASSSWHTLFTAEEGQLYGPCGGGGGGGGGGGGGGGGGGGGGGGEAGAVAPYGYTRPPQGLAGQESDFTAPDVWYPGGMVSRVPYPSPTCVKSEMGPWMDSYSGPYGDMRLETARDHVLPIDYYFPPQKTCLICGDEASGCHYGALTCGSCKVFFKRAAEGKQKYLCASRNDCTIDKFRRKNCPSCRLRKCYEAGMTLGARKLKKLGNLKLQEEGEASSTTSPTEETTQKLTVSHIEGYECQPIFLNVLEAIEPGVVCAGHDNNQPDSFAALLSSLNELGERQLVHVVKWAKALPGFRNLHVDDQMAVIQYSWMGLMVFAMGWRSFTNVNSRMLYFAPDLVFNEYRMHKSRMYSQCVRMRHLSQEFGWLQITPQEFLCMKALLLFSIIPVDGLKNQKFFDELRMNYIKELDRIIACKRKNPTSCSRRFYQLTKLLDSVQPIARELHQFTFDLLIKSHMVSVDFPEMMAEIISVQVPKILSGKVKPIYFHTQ

As for `O=C(O)c1cccc(N(Cc2cccnc2)c2ccc(OC(F)F)c(OC(F)F)c2)c1`, the call in assay [1] was inactive. Besides, the concentration at half-maximal activity (AC50) in assay [2] is 0.0186 µM (active); in assay [3] it was 2.81 µM (active).
Turning to `CC1=CC(=O)CC(C)(C)C1`, the outcome in [4] was inactive.
Turning to `CCOC(=O)CC(CC(=O)OCC)(OC(C)=O)C(=O)OCC`, the outcome in assay [5] was inactive.
Take `O=c1[nH]c2ccc(S(=O)CCN3CCC(Cc4ccc(F)cc4)CC3)cc2o1` (configuration not stated): the outcome in assay [6], in assay [7] and in assay [8] was inactive. For the same compound, the AC50 in assay [9] is 1.21 µM (active).
As to `COc1ccc2sc(C(=O)Nc3nnn[nH]3)c(OC(C)C)c2c1`, the AC50 in assay [1] was 25 µM (active). In addition, the outcome in assay [7], in assay [3] and in assay [10] was inactive.
In the case of `O=C(NS(=O)(=O)/C=C/c1ccccc1)c1ccc(F)cc1Cl`, the AC50 in [5] was 0.0025 µM (active).
Take `Cc1[nH]cnc1C[C@H]1CCc2c(C)c3ccccc3n2C1=O`: the AC50 in [11] is 0.00204 µM (active); in assay [12] it was 4.76 µM (active); in [14], 9.14 µM (active); in assay [9], 12.2 µM (active). The call in assay [5], in [1] and in assay [13] was inactive.
Consider `Oc1ccc2c(c1)-c1ccccc1C2`, for which the results for the AC50 (in assay [2]; in the assay on NCBI gene 100848466; in assay [3]) were 6.89 µM (active), 25 µM (active) and 8.77 µM (active), respectively.
Take `CC(C)CC(C)(O)C#CC(C)(O)CC(C)C` (configuration not stated): the outcome in assay [12] was inactive.
As to `O=C(O)CCN(C1(C(=O)NO)CCCC1)S(=O)(=O)c1ccc(Oc2ccc(F)cc2)cc1`, the AC50 in assay [14] is 7.72 µM (active).
In the case of `Nc1nc2ncc(CNc3ccc(C(=O)N[C@@H](CCC(=O)O)C(=O)O)cc3)nc2c(=O)[nH]1`, the result in assay [3] was inactive.
For the compound `O=C(O)c1cc(N=Nc2ccc(S(=O)(=O)Nc3ccccn3)cc2)ccc1O`, the AC50 in assay [3] was 5.35 µM (active).
Consider `CC(=O)OC[C@H]1O[C@@](COC(C)=O)(O[C@H]2O[C@H](COC(C)=O)[C@@H](OC(C)=O)[C@H](OC(C)=O)[C@H]2OC(C)=O)[C@@H](OC(C)=O)[C@@H]1OC(C)=O`, for which the call in assay [14] was inactive.
Regarding `Cc1ccc(C)c(O)c1`, in assay [14], the outcome was inactive.
As to `CC(C)=CCC/C(C)=C/CO`, the call in assay [3] was inactive.
Regarding `CC[C@H](C)C(=O)O[C@H]1C[C@@H](C)C=C2C=C[C@H](C)[C@H](CC[C@@H]3C[C@@H](O)CC(=O)O3)[C@H]21`, the AC50 in assay [3] is 24.9 µM (active).

Source of the values: PubChem BioAssay (EPA / NIEHS).
